Experiment [1] addresses Calcium and integrin-binding protein 1 (Homo sapiens) (UniProt Q99828). The experiment can be described thus: Primary qHTS for Identification of Calcium Integrin Binding Protein 1 (CIB1) Competitor (AID 1508620).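 Also: GST tagged CIB1 binding a fluorescein labelled alphaIIb integrin peptide tracer; top concentration of the series differs between compounds.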 The procedure, abridged:
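CIB1-GST (1 uM final) and compound incubated 15 min at room temperature before adding FITC-alphaIIb peptide tracer (100 nM final). Competition for binding read by fluorescence polarization (ex 480, em 540) after another 15 min at room temperature.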

Experiment [2] in a line: Primary qHTS for inhibitors of nuclear receptor binding SET domain protein 2 (NSD2) in an isogenic RCH-ACV NSD2 p.E1099K mutant (9B) (AID 1645876). Also: nearly all actives have a fitted effect of over 70% in size. Also: potency is read from the fitted curve at half-maximal effect. In general terms: In qHTS, concentration-response curves come from the screen itself.
A short description of experiment [3]: Primary qHTS for inhibitors of nuclear receptor binding SET domain protein 2 (NSD2) in an RCH-ACV wild type WT cells (2C) (AID 1645877). Also: nearly all actives have a fitted effect of over 70% in size. Also: potency is read from the fitted curve at half-maximal effect.

SMILES strings stand for the structures. Where “and” joins values, the source holds several entries; their conditions need not be identical. Equal values may be shown once. Records with an inconclusive call do not appear. Calls of active or inactive are those of the source. Calls follow the shape of the dose curve; as a rule, active = well fitted curve in the direction sought with a large enough effect; inconclusive = small, poorly fitted or top-dose-only effect, or another doubt; inactive = no such curve, though single readings can be large; an effect the other way counts as inactive or inconclusive.

Chain of Calcium and integrin-binding protein 1 (Homo sapiens) (Q99828 whole entry, looked up): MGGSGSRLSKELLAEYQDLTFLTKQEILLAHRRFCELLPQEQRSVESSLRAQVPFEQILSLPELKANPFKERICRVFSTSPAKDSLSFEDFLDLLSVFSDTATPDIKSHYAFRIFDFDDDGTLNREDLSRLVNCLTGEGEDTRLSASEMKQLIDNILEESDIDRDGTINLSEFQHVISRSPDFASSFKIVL

In the case of `CC(/C=C/C(=O)NO)=C\[C@@H](C)C(=O)c1ccc(N(C)C)cc1`, the Potency result in experiment [1] is “inactive”. The Potency in experiment [2] was 183 nM (active) and 1.05 µM (active); in experiment [3], 183 nM (active) and 934 nM (active).
Regarding `CC(=O)CC(=O)Nc1ccc(Cl)c(C(F)(F)F)c1`, the Potency entry in experiment [1] is “inactive”. The Potency in experiment [2] was 20.5 µM (active); in experiment [3], 10.3 µM (active).
On the same counts, the results for `C=C1C(=O)O[C@@H]2/C=C(\CO)CC/C=C(/C=O)C[C@H](O)[C@@H]12` are “inactive”, 7.28 µM (active) and 4.09 µM (active).
With `CC1(C)CC[C@]2(C(=O)O)CC[C@]3(C)C(=CCC4[C@@]5(C)C[C@@H](O)[C@H](O)C(CO)(CO)C5CC[C@]43C)C2[C@@H]1O` (stereo partly specified), the Potency result in experiment [1] was “inactive”. The Potency in experiment [2] and in experiment [3] was 8.93 µM (active) in each case.
As for `CCc1cc(C(N)=O)ccc1-n1nc(C(C)C)c2c(-n3cnc(-c4cnn(C)c4)c3)ccnc21`, the Potency result in experiment [1] is “inactive”. Besides, the Potency is 1.18 µM (active) in experiment [2] and 1.05 µM (active) in experiment [3].
The corresponding values for `COc1cc(O)c2c(c1)C1OC1C[C@H](O)[C@H](O)C(=O)/C=C\C[C@H](C)OC2=O` (stereo partly specified) are “inactive”, 3.25 µM (active) and 2.05 µM (active).
On the same counts, the results for `CC1CCC/C=C/C(=O)c2c(O)cc(O)cc2CC(=O)O1` (stereo unspecified) are “inactive”, 2.9 µM (active) and 2.05 µM (active).
The corresponding values for `CCCCCCCCn1cc(CN(CC)CC)c2cc(-c3cnc(N)nc3)ccc21` are “inactive”, 4.09 µM (active) and 3.25 µM (active).
Turning to `CN(C)CCOC(C)(c1ccccc1)c1ccc(Cl)cc1` (stereo unspecified), the Potency result in experiment [1] is “inactive”. Moreover, the Potency in experiment [2] was 11.5 µM (active); in experiment [3] it was 10.3 µM (active).
As for `CCn1nc(C2CCN(C(=O)CCO)CC2)nc1-c1cnc(N)c(-c2nnc(C(C)(C)C)o2)n1`, the Potency result in experiment [1] is “inactive”. Besides, the Potency in experiment [2] was 164 nM (active) and 296 nM (active); in experiment [3], 64.9 nM (active) and 263 nM (active).
For `Cc1cc2c(cc1N1C(=O)c3cccc4c(CCCO)ccc(c34)C1=O)n(C)c(=O)n2C`, the Potency entry in experiment [1] is “inactive”. For the same compound, the values for the Potency in experiment [2] and in experiment [3] were 0.858 µM (active) and 0.608 µM (active), respectively.
The corresponding values for `C=C[C@@]1(C)C=C2C(=O)C(O)=C3[C@](C)(C(=O)O)CC[C@@H]4C[C@]34[C@]2(O)C(=O)C1` are “inactive”, 10.1 µM (active) and 2.53 µM (active).
Take `CC(=O)O[C@@H]1CC[C@@]2(C)C(CC[C@]3(C)C2[C@H](O)C=C2[C@H]4[C@@H](C)[C@H](C)CC[C@]4(C)CC[C@]23C)[C@@]1(C)C(=O)O` (stereo partly specified): the Potency result in experiment [1], in experiment [2] and in experiment [3] was “inactive” throughout.
For the compound `CN(C)CCC(CSc1ccccc1)Nc1ccc(S(=O)(=O)NC(=O)c2ccc(N3CCN(Cc4ccccc4-c4ccc(Cl)cc4)CC3)cc2)cc1[N+](=O)[O-]` (stereo unspecified), the Potency result in experiment [1] was “inactive”. The Potency is 0.916 µM (active) in experiment [2] and 0.515 µM (active) in experiment [3].
On the same counts, the results for `CC(=O)OC1C(O)CC2(C)C(CCC3(C)C2CC=C2C4C5(CCC(CO[C@@H]6O[C@H](CO)[C@@H](O)[C@H](O)[C@H]6O)(OC5=O)C4(C)O)C(O)CC23C)C1(C)C` (stereo partly specified) are “inactive”, “inactive” and “inactive”.
On the same counts, the results for `C=C1C(=O)OC2/C=C(\C)CC/C=C(\C=O)C(OC)C(OC(=O)C(C)CC)C12` (stereo unspecified) are “inactive”, 7.13 µM (active) and 2.84 µM (active).
On the same counts, the results for `C[C@@H]1CC[C@]2(C(=O)O)CC[C@]3(C)C(=CCC4[C@@]5(C)CC[C@H](O)[C@](C)(C(=O)O)C5CC[C@]43C)C2[C@]1(C)O` (stereo partly specified) are “inactive”, “inactive” and “inactive”.
On to `O=C(Nc1cccc(C(F)(F)F)c1)Nc1ccc(Br)cc1-c1nn[nH]n1`, for which the Potency entry in experiment [1], in experiment [2] and in experiment [3] was “inactive” throughout.
As to `Cc1ccc(C)c(-c2cc(C(F)(F)F)nn2-c2ccc(S(N)(=O)=O)cc2)c1`, the Potency result in experiment [1] was “inactive”. Besides, the Potency is 20.5 µM (active) in experiment [2] and 25.8 µM (active) in experiment [3].
On the same counts, the results for `Nc1ncnc2c1nc(Cl)n2C1OC2COP(=O)(O)OC2C1O` (stereo unspecified) are “inactive”, 2.05 µM (active) and 2.9 µM (active).
The corresponding values for `C=C1C(=O)O[C@@H]2/C=C(/C)[C@@H](OC(C)=O)C/C=C(\C)C[C@@H](OC(=O)/C(=C/CO)CO)[C@@H]12` are “inactive”, 7.09 µM (active) and 3.17 µM (active).
In the case of `CC1(C)CC[C@]23CO[C@@]4(CCC5[C@@]6(C)CC[C@H](O[C@@H]7OC[C@H](O[C@@H]8O[C@H](CO)[C@@H](O)[C@H](O)[C@H]8O[C@@H]8OC[C@@H](O)[C@H](O)[C@H]8O)[C@H](O)[C@H]7O[C@@H]7O[C@H](CO)[C@@H](O)[C@H](O)[C@H]7O)[C@@](C)(CO)C6CC[C@@]5(C)[C@]4(C)C[C@H]2O)[C@@H]3C1` (stereo partly specified), in experiment [1], the Potency entry was “inactive”. Also, the Potency in experiment [2] is 1.54 µM (active); in experiment [3] it was 2.75 µM (active).

The values above are taken from PubChem BioAssay (NCATS).
